A selection: hits, their analogues and other compounds. The true share with any hit is near 10%.
NIH3T3 tox: Cytotoxic Profiling in NIH 3T3 Cell Line of Diverse Libraries Using Quantitative High-Throughput Screening. NIH 3T3 viability, CellTiter-Glo ATP luminescence, 48-72 h. Potency, µM (series often up to 96.7 µM), for the others: at the highest dose activity change, negative = cytotoxicity, most hits filed as inhibitors. 94,000 tested, 4.3% active. AID 1345082, 2018; note: nearly all actives have a fitted effect of over 55% in size
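Mouse fibroblast NIH 3T3 cells, 400 per well, received compound via pintool and were incubated for 48 or 72 hr prior to CellTiter-Glo ATP luminescence measurement.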
GPT2 inhibitor: Primary qHTS assay for inhibitors of Glutamate pyruvate transaminase 2 (GPT2). Alanine aminotransferase 2 (Homo sapiens), Q8TD30. Recombinant GPT2, coupled pyruvate oxidase/HRP Amplex Red fluorescence. Potency, µM (titrated, usually from 57.7 µM), for the others: at the top dose activity change, negative = inhibition, usual class: inhibitors. 100,000 tested, 0.25% active. AID 1671188, 2021; note: nearly all actives have a fitted effect of over 60% in size
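GPT2 10ng/uL, a-KG 250uM, L-Ala 2mM, HEPES pH7.5 + 0.0001% Tween; 30 min RT. Then Amplex mix (PO/HRP/ThPP), 30 min RT dark, fluorescence. AOA 50uM used as positive control.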
HEK cytotox: Cytotoxic Profiling in HEK 293 Cell Line of Diverse Libraries Using Quantitative High-Throughput Screening; HEK 293 viability, ATP luminescence (CellTiter-Glo), 48-72 h; Potency, µM (titrated, usually from 115 µM), without a hit: at the highest dose activity change, negative = cytotoxicity, actives largely listed as inhibitors; 94,000 tested, 6.6% active; AID 1345083, 2018; note: nearly all actives have a fitted effect of over 60% in size
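250 HEK 293 cells/well; compound by pintool; incubated 48 or 72 hr at 37 degree Celsius; CellTiter-Glo added, 10 min RT, luminescence imaged.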
NPR1 antag: Natriuretic polypeptide receptor (hNpr1) antagonism - Primary qHTS | 76,000 tested, 1.6% active | HEK293 hNpr1 GloSensor cGMP, ANP-stimulated luminescence | AID 1347048, 2019 | Potency, µM (highest dose often 46.3 µM), for inactives: top-dose activity change, negative = inhibition, actives largely listed as inhibitors; calls by dose curve; note: nearly all actives have a fitted effect of over 60% in size
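HEK293 cells stably expressing human Npr1 and cGMP GloSensor pGS-40F, loaded 2 h with 2% GloSensor reagent, given compound 30 min at room temperature. Luminescence read before and 20 min after 0.1 nM hNppA.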
FLuc inh: Firefly luciferase inhibition profiling of diverse chemical library using quantitative high-throughput screening; Potency, µM (titrated, usually from 115 µM), usual class: inhibitors; 76,000 tested, 2.5% active; purified P. pyralis luciferase, luminescence, biochemical; Luciferin 4-monooxygenase (Photinus pyralis), P08659; note: nearly all actives have a fitted effect of over 65% in size
Target sequence (P08659 whole entry, looked up): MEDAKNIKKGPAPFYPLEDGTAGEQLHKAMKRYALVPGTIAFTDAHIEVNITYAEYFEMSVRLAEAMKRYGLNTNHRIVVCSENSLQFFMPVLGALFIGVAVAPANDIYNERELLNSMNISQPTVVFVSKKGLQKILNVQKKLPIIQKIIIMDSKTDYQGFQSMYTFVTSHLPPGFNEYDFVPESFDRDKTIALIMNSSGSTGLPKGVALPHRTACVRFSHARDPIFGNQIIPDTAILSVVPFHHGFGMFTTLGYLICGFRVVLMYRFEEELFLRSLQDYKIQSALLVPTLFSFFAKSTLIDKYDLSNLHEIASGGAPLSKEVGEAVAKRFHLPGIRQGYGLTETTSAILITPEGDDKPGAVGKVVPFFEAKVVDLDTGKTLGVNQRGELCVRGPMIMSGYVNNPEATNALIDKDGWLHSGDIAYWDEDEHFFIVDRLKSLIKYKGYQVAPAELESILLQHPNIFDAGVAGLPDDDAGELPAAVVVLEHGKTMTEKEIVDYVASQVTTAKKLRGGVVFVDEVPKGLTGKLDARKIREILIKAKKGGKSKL
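Inhibitors were tested against purified firefly luciferase in a biochemical, low-substrate format (both substrates at 10uM) and luminescence measured with a CCD imager.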
Starred values were filed as active, the others as inactive; i = inactive; ? = inconclusive; · = not tested or not shown; [ ] = another dose, or the depositor's remark. Unless noted, calls come from the whole dose curve; as a rule, active = well fitted curve in the direction sought with a large enough effect; inconclusive = small, poorly fitted or top-dose-only effect, or another doubt; inactive = no such curve, though single readings can be large; an effect the other way counts as inactive or inconclusive. % is set by controls: 0 for no effect and ±100 for the full control effect; potency is the fitted concentration of half-maximal effect.

SMILES	NIH3T3 tox	GPT2 inhibitor	HEK cytotox	NPR1 antag	FLuc inh
COC(=O)[C@@H]1Cc2c([nH]c3ccccc23)[C@H]2C[C@@H](N3CCCCC3)C[C@@H](c3ccccc3F)N21	?	-7%	22µM*	1%	i
Cc1ccc(C2NC(=O)N(CC(=O)NC3CCCC3)C3=C2C(=O)OC3)cc1 (stereo not drawn)	-15%	i	-21%	1%	i
O=C(NC1CCCc2c1[nH]c1c(Cl)cccc21)c1ccncc1 (stereo not drawn)	-22%	-7%	-27%	-15%	i
Cc1ccc(S(=O)(=O)N[C@H]2CO[C@H]3[C@@H]2OC[C@@H]3Nc2nccc(C(C)(C)C)n2)cc1	?	-6%[88.5 µM]	25µM*	3.5µM*	?
Cc1ccc(-c2ncc(NC(=O)c3cc(F)ccc3F)cn2)cc1	2%	-14%	2%	-12%	?
COc1ccc(OC)c(CN2CCNc3cnc(-c4ccccc4)cc3C2)c1	89µM*	-9%[88.5 µM]	56µM*	-22%[70.6 µM]	i
COc1ccccc1Nc1ccnc(N2CCC(NC(=O)c3ccc(Cl)cc3)CC2)n1	32µM*	1%	35µM*	·	·
O=C1NCCCN1C1CCN([S+](=O)([O-])c2cccc(C(F)(F)F)c2)CC1	-12%	i	-13%	-9%	i
COC1CCCN(c2cc(-c3cccnc3)nc3c(C)noc23)C1 (stereo not drawn)	35µM*	-8%[88.5 µM]	?	-3%[70.6 µM]	i
O=C1COc2ccc(-c3cc4ccccc4o3)nc2CN1CCOc1ccccc1	?	-16%[88.5 µM]	?	?	i
COCCCNC(=O)C1CCc2nnc(C3CC3)n21 (stereo not drawn)	-4%	i	-2%	·	·
COc1ccccc1-c1cc(C(=O)Nc2ccc(C)cc2)nn2cnnc12	-18%	i	35µM*	·	·
COc1ccc(F)cc1-c1ccc(CN2CCC(NC(=O)C3CCCCC3)C2)cc1 (stereo not drawn)	32µM*	·	45µM*	·	·
COc1ccccc1-c1[nH]nc2ncc(-c3ccccc3)nc12	·	4%[88.5 µM]	·	·	·
O=C(NCCOc1ccccc1)c1cnc2n1CCN(CC1CCOCC1)CC2	4%[138 µM]	-10%[88.5 µM]	?	-1%[70.6 µM]	i
NCc1ccc(-c2cccc(C(F)(F)F)c2)cc1	32µM*	-10%[88.5 µM]	32µM*	·	·
COc1ccc(Cl)cc1C(=O)N1CCCN(c2cc(-c3ccc(C)c(C)c3)[nH]n2)CC1	40µM*	?	?	-20%	i
CCO[C@H]1CN(C(=O)c2cc(N3CCCCC3)ccc2Cl)C[C@@H]1O	-19%	i	-13%	0%	i
COc1ccc(NC(=O)c2cnc3c(c2)N(C(=O)Cc2ccc(C(C)C)cc2)CCC3)cc1OC	?	-11%	32µM*	?	i
Cc1cc(C)c(CNC(=O)c2cc(-c3ccccc3)cc3c2OCCN3C(C)C)c(=O)[nH]1	22µM*	-18%[88.5 µM]	32µM*	-9%[70.6 µM]	i
O=C1CCN(S(=O)(=O)c2ccccc2)CCCN(C(=O)Nc2ccc3c(c2)OCCO3)CCN1	-6%	i	3%	-7%	?
Cc1nccn1-c1ccc(NC(=O)C2CCCN(c3ncccc3C#N)C2)cc1 (stereo not drawn)	?	i	40µM*	-20%	i
Cc1ccc(C(=O)N2CCC[C@H]2c2nc(-c3ccccc3Cl)no2)cc1	?	i	?	-6%	i
Cc1ccc(Nc2ccnc(N3CCCC(C(=O)NCCCc4ccccc4)C3)n2)cc1 (stereo not drawn)	?	i	5µM*	·	·
COc1cccc(N2C(=O)NC(=NC3CCCCC3)C23CCN(Cc2ccccc2)C3)c1 (stereo not drawn)	-16%	i	-7%	·	·
SMILES	NIH3T3 tox	GPT2 inhibitor	HEK cytotox	NPR1 antag	FLuc inh
CCOC1CCOC2(CCN(C(=O)c3ccc4c(c3)OCO4)CC2)C1 (stereo not drawn)	-20%	2%	-14%	·	·
Cc1ccc(-c2nc(CN3CCCC3=O)no2)cc1	-13%	i	5%	1%	?
COc1ccccc1/C=C/CN1CCCC(CCC(=O)Nc2ccccc2F)C1 (stereo not drawn)	?	-1%	45µM*	-1%	i
O[C@@H]1CC(CNCc2ccc(F)cc2)(COc2cccnc2)C[C@@H]1O (stereo partly drawn)	-18%[174 µM]	?	-7%[172 µM]	0%[70.6 µM]	i
Cc1ncc2n1C(=O)N(C1CCN(C(=O)Nc3ccc(Cl)cc3)CC1)C2	-27%	2%	?	?	i
c1cc(N2CCOCC2)ncc1-c1noc([C@@H]2CCCN2)n1	-8%[138 µM]	i	1%[172 µM]	6%[70.6 µM]	56µM*
Cc1nn(-c2ccccc2)c2c1C(C1CC1)N(C1CN(C(=O)C3CCCC3)C1)C2=O (stereo not drawn)	35µM*	·	45µM*	·	·
O=C1CN(Cc2ccc(-c3cc(F)cc(F)c3)cc2)CCN1c1nccc(Cl)n1	?	-4%	45µM*	-22%	i
O=C(Cc1ccc(F)cc1)N1CCCC(C(=O)N2CCC(N3CCOCC3=O)CC2)C1 (stereo not drawn)	-15%	i	-7%	·	·
O=C1CN(C(=O)CCC(=O)N2CCCC(c3nc(C4CCOCC4)no3)C2)c2ccccc2N1 (stereo not drawn)	-10%	i	-9%	1%	i
CCC1C(=O)N(C)c2cnc(Nc3ccc(C(=O)NC4CCC(N5CCN(CC6CC6)CC5)CC4)cc3OC)nc2N1C(C)C (stereo not drawn)	·	0%	·	·	·
COC(=O)[C@@H]1Cc2c([nH]c3ccccc23)[C@H]2C[C@@H](N3CCOCC3)C[C@@H](c3ccc(F)cc3)N21	?	-19%	?	-2%	i
O=c1ncn(CC2CC2)c2ccc(N3CCC(c4ccccc4)CC3)nc12	-22%[138 µM]	i	?	-2%[70.6 µM]	56µM*
CCc1ncc(C(=O)NC(c2ccc(C)cc2)c2cccs2)cn1 (stereo not drawn)	?	-21%	?	-17%	i
O=C(O)c1ccc(-c2cccc(C(F)(F)F)c2)cc1	-11%[138 µM]	-8%[88.5 µM]	-15%[172 µM]	·	·
COc1cccc(CN2CCC3(COc4ccccc4C(=O)N3)C2)c1 (stereo not drawn)	40µM*	4%[88.5 µM]	89µM*	-20%[70.6 µM]	i
COc1ccc(-c2nc(C)nc3c2CCN([S+](=O)([O-])c2cccc(C(F)(F)F)c2)CC3)cc1	?	i	?	-1%	i
O=C(C1CCN(S(=O)(=O)N2CCOCC2)CC1)N1CCC(CCOc2ccc(F)cc2)C1 (stereo not drawn)	?	-10%	45µM*	·	·

Compound activity: PubChem, National Center for Advancing Translational Sciences (NCATS)
